The values that follow come from PubChem BioAssay (Tox21).

A short description of test [1]: Nuclear factor erythroid 2-related factor 2/antioxidant responsive element (Nrf2/ARE) small molecule agonists: qHTS cell viability counter screen in human keratinocytes (AID 1919968; active means well fitted curve in the direction sought with a large enough effect in the repeat runs; an effect the other way counts as inactive or inconclusive; further: nearly all actives have a fitted effect of over 55% in size; further: potency means the concentration at half of the fitted maximal effect). In outline: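 KeratinoSens cells (HaCaT keratinocytes stably carrying an ARE-luciferase reporter) were seeded at 1,500 cells/well and rested 5 h at 37 C/5% CO2. They were then exposed to compounds in DMSO for 23 h. Viability was read by CellTiter-Fluor fluorescence after 1 h.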
In general terms: qHTS replaces the single test concentration by a dilution series.

Test [2] in a line: Nuclear factor erythroid 2-related factor 2/antioxidant responsive element (Nrf2/ARE) small molecule agonists: luciferase reporter gene qHTS assay in human keratinocytes (AID 1919969). Further: nearly all actives have a fitted effect of over 35% in size. Further: potency means the concentration at half of the fitted maximal effect. For orientation: Reporter assays use an easily measured gene product as a stand-in for the process of interest.
The target in test [3] is Gonadotropin-releasing hormone receptor (Homo sapiens) (UniProt P30968). As to the kind of experiment: Human gonadotropin-releasing hormone receptor (GnRHR) small molecule agonists, calcium flux assay in GnRHR-HEK293 cells (AID 1920063). Further: nearly all actives have a fitted effect of over 35% in size. In outline: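 HEK293 cells stably expressing human GnRHR were plated 18 h at 37 °C, loaded with calcium dye 1 h at 37 °C, then given compound in agonist mode; fluorescence (Ex/Em 480/540) read kinetically for 3 min at 1 s intervals.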
Gonadotropin-releasing hormone receptor (Homo sapiens), sequence (P30968 whole entry, looked up): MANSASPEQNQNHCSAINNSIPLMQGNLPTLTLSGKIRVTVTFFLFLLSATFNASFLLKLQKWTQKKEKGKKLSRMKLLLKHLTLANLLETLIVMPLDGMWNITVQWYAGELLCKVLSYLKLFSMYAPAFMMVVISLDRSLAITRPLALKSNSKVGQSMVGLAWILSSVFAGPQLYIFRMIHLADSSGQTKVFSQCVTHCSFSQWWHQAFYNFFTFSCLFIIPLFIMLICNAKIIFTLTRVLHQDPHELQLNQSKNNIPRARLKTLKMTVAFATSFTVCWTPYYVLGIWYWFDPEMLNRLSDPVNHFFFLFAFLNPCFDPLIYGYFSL
Background: Calcium assays in cells follow changes in intracellular calcium, usually with a dye or a luminescent sensor.

In test [4] the target is KiSS-1 receptor (Homo sapiens) (UniProt Q969F8). Kind of test: Human kisspeptin (KISS1R) small molecule agonists, calcium flux assay in KISS1R-HEK293 cells (AID 1920064; active means well fitted curve in the direction sought with a large enough effect in the repeat runs; an effect the other way counts as inactive or inconclusive). In outline:
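HEK293 cells stably expressing human KISS1R were plated 18 h at 37 °C, loaded with calcium dye for 1 h at 37 °C, then given compound by pin tool. Fluorescence (Ex/Em 480/540) was read kinetically for 3 min.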

Test [5] is described as follows: G protein-coupled receptor (GPCR) small molecule agonists, calcium flux assay: HEK293 wild type cell line counter screen (AID 1920065). The procedure, abridged:
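Cells were plated and cultured 18 h at 37 C/5% CO2, then loaded with calcium dye for 1 h at 37 C. Compounds in DMSO were pin-transferred in agonist mode, and fluorescence (Ex/Em 480/540) was read kinetically for 3 min at 1 s intervals.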

Test [6] in a line: p53 small molecule agonists, cell-based qHTS assay with human liver microsomes (AID 1963577). The procedure, abridged: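 Compounds act here after metabolic activation: human liver microsomes and NADPH, both at 0.5 mg/mL final, were co-added to p53RE-bla cells. Incubation ran 16 h at 37 C, followed by LiveBLAzer detection.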
Test [7] is described as follows: p53 small molecule agonists, cell-based qHTS assay with rat liver microsomes (AID 1963578). Further: potency means the concentration at half of the fitted maximal effect. The procedure, abridged:
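Read-out is beta-lactamase reporter fluorescence (LiveBLAzer, 2 h, room temperature, dark) in p53RE-bla cells treated 16 h at 37 C with compound, rat liver microsomes and NADPH, both 0.5 mg/mL final.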

Test [8] can be described thus: p53 small molecule agonists, cell-based qHTS assay with human liver microsomes: qHTS cell viability counter screen (AID 1963579). Further: nearly all actives have a fitted effect of over 45% in size. Further: potency means the concentration at half of the fitted maximal effect. The procedure, abridged: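 Cells carrying the p53 response-element beta-lactamase reporter are treated for 16 h at 37 C with test compounds in the presence of human liver microsomes and NADPH (both 0.5 mg/mL final); ATP-based CellTiter-Glo luminescence then reports viability.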

The nature of test [9]: p53 small molecule agonists, cell-based qHTS assay with rat liver microsomes: qHTS cell viability counter screen (AID 1963580). Further: nearly all actives have a fitted effect of over 45% in size. In outline:
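p53RE-bla HCT-116 cells were exposed 16 h at 37 C to compounds with rat liver microsomes (0.5 mg/mL) and NADPH (0.5 mg/mL). Viability was measured in the same wells as ATP content by CellTiter-Glo luminescence.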

Test [10] can be described thus: p53 small molecule agonists, cell-based qHTS assay: qHTS cell viability counter screen (AID 1963581). Further: nearly all actives have a fitted effect of over 45% in size. Further: potency means the concentration at half of the fitted maximal effect. In outline:
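p53RE-bla HCT-116 cells were exposed to compounds for 16 h at 37 C; after the beta-lactamase FRET read in the same wells, CellTiter-Glo was added and luminescence (intracellular ATP) read after 30 min at room temperature.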

Test [11] in a line: p53 small molecule agonists, cell-based qHTS assay (AID 1963582; active means well fitted activation curve with a large enough effect in the signal ratio in the repeat runs, not every such curve was filed as active; the % refers to the signal ratio). The procedure, abridged: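 p53RE-bla beta-lactamase reporter cells rested 5 h at 37 C/5% CO2, then received compounds in DMSO by pin transfer and were incubated 16 h at 37 C. LiveBLAzer B/G FRET substrate was loaded for 2 h at room temperature before fluorescence reading.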
A short description of test [12]: cAMP Responsive Elements (CRE) small molecule agonists, cell-based qHTS assay (AID 1963590). The procedure, abridged: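 CRE-bla HEK 293T cells in DMEM with 10% dialyzed FBS, NEAA, pyruvate and 25 mM HEPES were plated 18 h at 37 C/5% CO2, then exposed to compounds in DMSO for 3 h before LiveBLAzer B/G FRET substrate addition.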
The nature of test [13]: cAMP Responsive Elements (CRE) small molecule antagonists, cell-based qHTS assay (AID 1963591; active means well fitted inhibition curve with a large enough effect in the signal ratio in the repeat runs, not every such curve was filed as active; the % refers to the signal ratio). The procedure, abridged: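 CRE-bla HEK293T cells were plated 18 h at 37 °C/5% CO2, pinned with compound in DMSO, then stimulated with NKH477 at 0.25 uM final for 3 h. LiveBLAzer B/G FRET substrate was added and plates incubated 2 h at room temperature.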
Test [14] addresses Beta-2 adrenergic receptor (Homo sapiens) (UniProt P07550). Kind of test: Adrenergic beta2 receptor (ADRB2) small molecule antagonists, cell-based qHTS assay (AID 1963592). Further: series mostly up to about 92 µM; nearly all actives have a fitted effect of over 50% in size. In outline: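 Cells (CHO, stable ADRB2 overexpression) incubated 18-20hr at 37C; compounds added from DMSO; agonist mix (1nM isoproterenol, 100uM IBMX, 25uM Ro-20-1724) added; 0.5hr RT; d2-cAMP and anti-cAMP-cryptate added; 1hr RT; 665/615 nm read.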

Test [15] addresses D(2) dopamine receptor (Homo sapiens) (UniProt P14416). As to the kind of experiment: Dopamine D2 receptor (DRD2) small molecule agonists, cell-based qHTS assay (AID 1963594). Further: nearly all actives have a fitted effect of over 35% in size. The procedure, abridged:
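HEK293 cells stably expressing human DRD2, pre-treated with PDE inhibitor Ro20-1724 (0.1 mM final) and compound 10 min at room temperature, then stimulated with NKH477 (200nM […]) for 30 min. cAMP read by HTRF (665/620 nm).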

The target is the same in test [16]. Kind of test: Dopamine D2 receptor (DRD2) small molecule antagonists, cell-based qHTS assay (AID 1963595; active means well fitted inhibition curve with a large enough effect in the signal ratio in the repeat runs, with a control signal flat; the % refers to the signal ratio). The procedure, abridged: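 HTRF cAMP read-out at 665 and 620 nm emission (340 nm excitation). Antagonist mode: compounds were tested against 12 nM quinpirole in DRD2-HEK293 cells, with 200 nM NKH477 raising cAMP and 0.1 mM Ro20-1724 blocking its breakdown.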

The target in test [17] is Beta-2 adrenergic receptor (Homo sapiens) (UniProt P07550). Kind of test: Adrenergic beta2 receptor (ADRB2) small molecule agonists, cell-based qHTS assay (AID 1963593).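 Further: CHO cells stably overexpressing human ADRB2.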 In outline:
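CHO cells stably over-expressing ADRB2 were plated overnight at 37C, then dosed with compounds plus a stimulation mix containing 100uM IBMX and 25uM Ro-20-1724 for 0.5hr at room temperature. cAMP was measured by HTRF competition, 1hr.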

The target of test [18] is 5-hydroxytryptamine receptor 2A (Homo sapiens) (UniProt P28223). As to the kind of experiment: 5-hydroxytryptamine receptor 2A (HTR2A) small molecule antagonists, cell-based qHTS assay (AID 1963586). Further: nearly all actives have a fitted effect of over 45% in size. The procedure, abridged:
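Antagonist-mode intracellular calcium assay: DOI (4 nM) added after 5 min compound pre-incubation at room temperature to dye-loaded HTR2A-CHO cells. Fluorescence followed for 3 min, sampled every second.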

For test [19] the target is unchanged. As to the kind of experiment: 5-hydroxytryptamine receptor 2A (HTR2A) small molecule agonists, cell-based qHTS assay (AID 1963587). Further: nearly all actives have a fitted effect of over 30% in size. The procedure, abridged: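 CHO cells stably expressing human HTR2A, plated 18 h, loaded with calcium dye 1 h at 37 C. Agonist mode: compounds added and intracellular calcium fluorescence recorded kinetically for 2 min at 1 sec intervals.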

Test [20] addresses Muscarinic acetylcholine receptor M1 (Homo sapiens) (UniProt P11229). As to the kind of experiment: Cholinergic receptor muscarinic 1 (CHRM1) small molecule antagonists, cell-based qHTS assay (AID 1963588). Further: nearly all actives have a fitted effect of over 40% in size. In outline: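 CHRM1-CHO calcium-flux assay, antagonist mode. Cells were seeded 18 h, dye-loaded 1 h at 37 C and given compound for 5 min at RT, then acetylcholine was added at 50nM. FDSS fluorescence was read 3 min; 15 concentrations, three runs.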

The structures appear in SMILES notation. Several values for one entry are separate records, joined by “and”; a condition that tells them apart may be missing. Equal values may be shown once. Records with an inconclusive call do not appear. Activity calls are given as the source filed them. Unless noted, the call rests on the fitted dose curve.

Muscarinic acetylcholine receptor M1 (Homo sapiens), sequence (P11229 whole entry, looked up): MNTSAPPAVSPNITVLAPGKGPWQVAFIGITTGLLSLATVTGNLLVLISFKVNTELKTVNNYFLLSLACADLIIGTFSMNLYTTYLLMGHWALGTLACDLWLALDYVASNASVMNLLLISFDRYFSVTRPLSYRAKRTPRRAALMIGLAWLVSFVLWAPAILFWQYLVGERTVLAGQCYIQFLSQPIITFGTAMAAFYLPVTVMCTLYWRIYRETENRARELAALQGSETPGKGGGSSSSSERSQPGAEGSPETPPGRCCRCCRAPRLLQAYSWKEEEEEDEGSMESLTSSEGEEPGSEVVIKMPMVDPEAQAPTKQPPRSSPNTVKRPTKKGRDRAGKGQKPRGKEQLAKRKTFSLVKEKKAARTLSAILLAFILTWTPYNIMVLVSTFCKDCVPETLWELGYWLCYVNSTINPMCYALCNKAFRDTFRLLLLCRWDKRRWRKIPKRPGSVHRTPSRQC
Beta-2 adrenergic receptor (Homo sapiens), sequence (P07550 whole entry, looked up): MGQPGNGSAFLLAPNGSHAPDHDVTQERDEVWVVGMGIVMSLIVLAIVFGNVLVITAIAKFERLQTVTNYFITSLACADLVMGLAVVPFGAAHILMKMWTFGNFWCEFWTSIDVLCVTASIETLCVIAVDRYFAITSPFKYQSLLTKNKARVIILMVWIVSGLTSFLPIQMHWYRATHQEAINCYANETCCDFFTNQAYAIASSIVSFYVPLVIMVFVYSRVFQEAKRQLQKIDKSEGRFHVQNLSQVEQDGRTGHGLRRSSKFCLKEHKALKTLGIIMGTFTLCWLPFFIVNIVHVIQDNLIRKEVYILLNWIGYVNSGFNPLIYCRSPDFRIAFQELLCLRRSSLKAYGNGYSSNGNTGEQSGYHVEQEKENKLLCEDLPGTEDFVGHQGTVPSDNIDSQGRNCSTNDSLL
D(2) dopamine receptor (Homo sapiens), sequence (P14416 whole entry, looked up): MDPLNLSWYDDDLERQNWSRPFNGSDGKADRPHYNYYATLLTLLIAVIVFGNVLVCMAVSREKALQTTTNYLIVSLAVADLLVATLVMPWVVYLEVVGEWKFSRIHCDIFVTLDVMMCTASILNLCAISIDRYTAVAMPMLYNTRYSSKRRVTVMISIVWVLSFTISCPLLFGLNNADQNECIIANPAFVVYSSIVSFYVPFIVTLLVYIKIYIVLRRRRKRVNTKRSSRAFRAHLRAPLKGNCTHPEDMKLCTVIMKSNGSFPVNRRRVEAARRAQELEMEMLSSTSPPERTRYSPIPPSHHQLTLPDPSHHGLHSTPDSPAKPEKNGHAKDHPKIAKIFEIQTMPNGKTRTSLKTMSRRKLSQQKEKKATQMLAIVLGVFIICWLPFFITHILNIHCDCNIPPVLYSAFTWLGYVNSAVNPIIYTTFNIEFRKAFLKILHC
KiSS-1 receptor (Homo sapiens), sequence (Q969F8 whole entry, looked up): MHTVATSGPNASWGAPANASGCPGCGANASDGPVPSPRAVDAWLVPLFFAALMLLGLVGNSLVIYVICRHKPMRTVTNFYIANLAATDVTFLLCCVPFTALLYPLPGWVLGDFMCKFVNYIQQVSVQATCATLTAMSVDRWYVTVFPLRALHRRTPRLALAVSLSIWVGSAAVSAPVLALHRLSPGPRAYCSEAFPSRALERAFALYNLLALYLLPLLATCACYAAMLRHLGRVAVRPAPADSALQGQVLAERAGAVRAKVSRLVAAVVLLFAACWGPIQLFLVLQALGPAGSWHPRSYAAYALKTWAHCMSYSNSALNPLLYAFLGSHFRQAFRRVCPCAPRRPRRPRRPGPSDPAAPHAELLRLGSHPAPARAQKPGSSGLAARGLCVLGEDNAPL
5-hydroxytryptamine receptor 2A (Homo sapiens), sequence (P28223 whole entry, looked up): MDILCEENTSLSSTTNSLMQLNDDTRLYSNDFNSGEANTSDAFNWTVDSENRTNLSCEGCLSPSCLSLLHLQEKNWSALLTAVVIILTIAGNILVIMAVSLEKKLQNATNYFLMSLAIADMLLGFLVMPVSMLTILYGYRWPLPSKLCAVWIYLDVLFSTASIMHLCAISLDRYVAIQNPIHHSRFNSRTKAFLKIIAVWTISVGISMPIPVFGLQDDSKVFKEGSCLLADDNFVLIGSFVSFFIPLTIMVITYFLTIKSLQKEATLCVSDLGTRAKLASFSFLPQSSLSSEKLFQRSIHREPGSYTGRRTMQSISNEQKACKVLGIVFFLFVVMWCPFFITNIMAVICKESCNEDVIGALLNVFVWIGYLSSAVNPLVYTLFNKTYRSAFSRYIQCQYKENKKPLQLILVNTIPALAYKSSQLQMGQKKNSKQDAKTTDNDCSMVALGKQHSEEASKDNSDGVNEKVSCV

Turning to `Cn1c(=O)c2[nH]cnc2n(C)c1=O`, the Potency entry in [1], in test [2], in test [3], in [4], in [5] and in test [6] was “inactive” each time. For the same compound, the Potency result in test [7], in test [8], in [9], in [10], in test [11] and in test [12] was “inactive” in each case. Moreover, the Potency entry in test [13], in test [14], in test [15] and in [16] was “inactive” each time.
Consider `CCCc1cc(=O)[nH]c(=S)[nH]1`, for which the Potency result in test [1], in test [2], in test [3], in test [4], in test [5] and in [6] was “inactive” throughout. The Potency result in test [7], in [8], in test [9], in test [10], in test [11] and in test [12] was “inactive” in each case. Besides, the Potency entry in [14], in [17], in [15] and in test [16] was “inactive” each time.
Regarding `O=S(=O)(O)c1ccc2cc(O)ccc2c1`, the Potency result in test [1], in test [2], in test [3], in [4], in test [5] and in [6] was “inactive” in each case. Further, the Potency entry in test [7], in [8], in [9], in test [11], in test [18] and in [19] was “inactive” each time. In addition, the Potency entry in test [20], in test [12], in test [13], in [14], in test [17] and in test [15] was “inactive” throughout. In addition, in [16], the Potency result is “inactive”.
Consider `Cc1cc(=O)oc2cc(O)ccc12`, for which the Potency result in test [1], in test [2], in test [3], in test [4], in test [5] and in test [6] was “inactive” throughout. Also, the Potency entry in [8], in test [9], in test [11], in [19], in test [20] and in test [12] was “inactive” each time. Further, the Potency result in test [14], in test [17], in [15] and in [16] was “inactive” throughout. In [7], the Potency was 36.3 µM (active) and 22.9 µM (active).
On to `CCCCCCCCCCCCc1ccccc1O`, for which the Potency in test [1] was 21.4 µM (active) and 24.3 µM (active); in test [8], 18 µM (active) and 20.4 µM (active); in [10], 14.3 µM (active) and 18.2 µM (active). In addition, the Potency result in test [2], in test [3], in test [4], in [5], in test [6] and in test [7] was “inactive” throughout. In addition, the Potency result in test [9], in test [18], in test [19], in test [20], in test [15] and in [16] was “inactive” throughout.
`[O-]/[N+](=N\O)c1ccccc1`: the Potency result in test [1], in [3], in test [4], in [5], in [6] and in test [7] was “inactive” in each case. Moreover, the Potency entry in test [8], in test [9], in test [10], in test [18], in [20] and in test [12] was “inactive” in each case. For the same compound, the Potency entry in [13] and in [15] was “inactive” each time. In addition, in test [2], the Potency was 68 µM (active) and 34.4 µM (active).
For the compound `C#CCN(C)Cc1ccccc1`, the Potency entry in [1], in test [2], in [3], in test [4], in test [5] and in test [6] was “inactive” throughout. Also, the Potency result in [7], in test [8], in test [10], in test [11], in test [18] and in [19] was “inactive” throughout. Also, the Potency result in test [20], in [12], in test [13], in test [14], in test [17] and in test [16] was “inactive” throughout.
